Reference: the supplement of paper PMC8728848
The entries come from a sample that favours the strongest signals as a whole.

Tests used:
Assay in all cases: glycan array binding signal (z-score within array); higher = stronger binding
Details in all cases: glycan notation: IUPAC condensed, linker removed
[1] = biological target: Gal(b1-4)GlcNAc(b1-6)GalNAc
How it was run: (§1)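 Glycan array data came from 3228 arrays in the Consortium for Functional Glycomics database, and only arrays with an available protein sequence were kept. Glycan names were put into IUPAC-condensed notation, and columns mapping to the same glycan were averaged. The binding signal is a within-array Z-score, averaged across arrays of one protein sequence run at different concentrations or buffers and across linkers. A negative Z-score can be read as non-binding.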

[2] = biological target: Gal3S(b1-4)[Fuc(a1-3)]GlcNAc
How it was run: as §1

[3] = biological target: Gal3S(b1-4)[Fuc(a1-3)]GlcNAc6S
How it was run: as §1

[4] = biological target: GalNAc(b1-4)GlcNAc(b1-2)Man(a1-3)[GalNAc(b1-4)GlcNAc(b1-2)Man(a1-6)]Man(b1-4)GlcNAc(b1-4)GlcNAc
How it was run: as §1

[5] = biological target: GalNAc(b1-4)GlcNAc(b1-3)GalNAc(b1-4)GlcNAc
How it was run: as §1

[6] = biological target: GlcNAc(a1-4)Gal(b1-4)GlcNAc
How it was run: as §1

[7] = biological target: GlcNAc(b1-2)[GlcNAc(b1-4)]Man(a1-3)[GlcNAc(b1-2)Man(a1-6)]Man(b1-4)GlcNAc(b1-4)GlcNAc
How it was run: as §1

[8] = biological target: GlcNAc(b1-2)[GlcNAc(b1-4)]Man(a1-3)[GlcNAc(b1-4)][GlcNAc(b1-2)[GlcNAc(b1-6)]Man(a1-6)]Man(b1-4)GlcNAc(b1-4)GlcNAc
How it was run: as §1

GlcNAc(b1-3)Gal = biological target: GlcNAc(b1-3)Gal
How it was run: as §1

[9] = biological target: GlcNAc(b1-3)Gal(b1-4)GlcNAc
How it was run: as §1

[10] = biological target: GlcNAc(b1-3)Gal(b1-4)GlcNAc(b1-3)Gal(b1-4)GlcNAc(b1-3)Gal(b1-4)GlcNAc(b1-2)[GlcNAc(b1-3)Gal(b1-4)GlcNAc(b1-3)Gal(b1-4)GlcNAc(b1-3)Gal(b1-4)GlcNAc(b1-6)]Man(a1-6)[GlcNAc(b1-3)Gal(b1-4)GlcNAc(b1-3)Gal(b1-4)GlcNAc(b1-3)Gal(b1-4)GlcNAc(b1-2)Man(a1-3)]Man(b1-4)GlcNAc(b1-4)[Fuc(a1-6)]GlcNAc
How it was run: as §1

[11] = biological target: GlcNAc(b1-3)Gal(b1-4)GlcNAc(b1-3)Gal(b1-4)GlcNAc(b1-3)GalNAc
How it was run: as §1

Man(a1-2)Man(a1-3)Man = biological target: Man(a1-2)Man(a1-3)Man
How it was run: as §1

[12] = biological target: Man(a1-2)Man(a1-3)[Man(a1-2)Man(a1-6)]Man(a1-6)[Man(a1-2)Man(a1-2)Man(a1-3)]Man(b1-4)GlcNAc(b1-4)GlcNAc
How it was run: as §1

[13] = biological target: Man(a1-3)[Man(a1-6)]Man(a1-6)[Man(a1-2)Man(a1-3)]Man(b1-4)GlcNAc(b1-4)GlcNAc
How it was run: as §1

[14] = biological target: Neu5Ac(a2-3)Gal(b1-3)GlcNAc
How it was run: as §1

Neu5Ac(a2-3)Gal(b1-4)Glc = biological target: Neu5Ac(a2-3)Gal(b1-4)Glc
How it was run: as §1

[15] = biological target: Neu5Ac(a2-3)Gal(b1-4)GlcNAc(b1-3)Gal(b1-4)GlcNAc(b1-3)GalNAc
How it was run: as §1

[16] = biological target: Neu5Ac(a2-3)Gal(b1-4)[Fuc(a1-3)]GlcNAc(b1-3)GalNAc
How it was run: as §1

[17] = biological target: Neu5Ac(a2-3)Gal(b1-4)[Fuc(a1-3)]GlcNAc(b1-6)[Neu5Ac(a2-3)Gal(b1-3)]GalNAc
How it was run: as §1

Neu5Ac(a2-6)Gal = biological target: Neu5Ac(a2-6)Gal
How it was run: as §1

[18] = biological target: Neu5Ac(a2-6)Gal(b1-4)GlcNAc(b1-2)Man(a1-3)[Neu5Ac(a2-6)Gal(b1-4)GlcNAc(b1-2)Man(a1-6)]Man(b1-4)GlcNAc(b1-4)GlcNAc
How it was run: as §1

[19] = biological target: Neu5Ac(a2-6)Gal(b1-4)GlcNAc(b1-3)Gal(b1-4)GlcNAc
How it was run: as §1

[20] = biological target: Neu5Ac(a2-6)Gal(b1-4)GlcNAc(b1-3)Gal(b1-4)GlcNAc(b1-3)Gal(b1-4)GlcNAc(b1-2)Man(a1-3)[Neu5Ac(a2-6)Gal(b1-4)GlcNAc(b1-3)Gal(b1-4)GlcNAc(b1-3)Gal(b1-4)GlcNAc(b1-2)Man(a1-6)]GalNAc
How it was run: as §1

B1: PX9961U-pdi-543-24-543 (Parabacteroides distasonis) (protein)
chain: EEPVGEFLPGQVESEENIEGIVTGAYAVLDGYYASDAINSGCSNWQFGDVVSDDAYKGGGGTGDQNQIHLMEIFNANPTGIDFEARWAALYEGIKRCNQAIRLLNGSEVKNKEQRLAEMRFLRGHYYFNLKIIYNQIPWIDETLVDPNEYNKKSNIEFSSDQLWEKILEEFSAAYKVLPESQADYGRPTKMAARAYMAKVYLYQSKWKECLEACDEVIQSGKYELFPDFRNVFLPENDNCSEIIFAIQLSINDGSPNNENGSYGDRLLPPGGPYPVYGFLRPTQNLVNAYKTDVKGLPYNDGKDVSENDYVDVRLDHTLARPNIPFMDVQLYDWTPREASVYGPYSPKKRLVSLNSTYYSPIWPYVNALNFYVIRYADLLLWRAEAAIETGDLETGRKYINMIRERAKNTQHVKTMDQSQDAANYKVGVYDEPFKSKNEAVQALRMERRLEMAHEGIRFFDLVRWGVADEVINAYIAKEKVFRSHLQNAHFVKGKHEYFPIPQSMIDICGTEVMKQNPGY
[1]
  glycan array binding signal (z-score): -0.178
[2]
  glycan array binding signal (z-score): -0.303
[3]
  glycan array binding signal (z-score): -0.27
[4]
  glycan array binding signal (z-score): -0.253
[5]
  glycan array binding signal (z-score): 0.352
[6]
  glycan array binding signal (z-score): -0.445
[7]
  glycan array binding signal (z-score): -0.415
[8]
  glycan array binding signal (z-score): -0.386
GlcNAc(b1-3)Gal
  glycan array binding signal (z-score): -0.394
[9]
  glycan array binding signal (z-score): -0.432
[10]
  glycan array binding signal (z-score): -0.308
[11]
  glycan array binding signal (z-score): -0.417
Man(a1-2)Man(a1-3)Man
  glycan array binding signal (z-score): -0.489
[12]
  glycan array binding signal (z-score): -0.408
[13]
  glycan array binding signal (z-score): 6.64
[14]
  glycan array binding signal (z-score): -0.408
Neu5Ac(a2-3)Gal(b1-4)Glc
  glycan array binding signal (z-score): -0.368
[15]
  glycan array binding signal (z-score): -0.376
[16]
  glycan array binding signal (z-score): 3.69
[17]
  glycan array binding signal (z-score): 1.28
Neu5Ac(a2-6)Gal
  glycan array binding signal (z-score): -0.428
[18]
  glycan array binding signal (z-score): -0.347
[19]
  glycan array binding signal (z-score): -0.364
[20]
  glycan array binding signal (z-score): 0.5
